Structures can show the parent of a compound that is named as a salt.
What was measured:
[1] = test system: S. cerevisiae SK1 pCDA2-eGFP (USY613), sporulating; experiment: CDA2-GFP sporulation assay sensitivity score (z-score vs DMSO controls); higher = stronger inhibition of sporulation, active = hit call of the paper;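 note: active if sensitivity score above 5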
[2] = test system: S. cerevisiae AD1-9 (efflux-pump deficient), vegetative growth in YPD; experiment: growth sensitivity score (doubling time z-score vs DMSO controls); higher = slower growth, strongly negative scores also mark growth inhibition (complete suppression), active = hit call of the paper
Method in brief: (§1)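 Rich medium in microtiter plates was seeded with Saccharomyces cerevisiae strains BY4741 and AD1-9 at an OD600 of 0.065, and compounds were added as a 1:100 dilution of DMSO stock. A Tecan GENios reader recorded optical density every 15 min for 24 hours, with eight solvent-only wells in each experiment. Average doubling time was the time to reach a set generation point divided by generation number. The growth sensitivity score was the compound mean minus the solvent-only mean, divided by the solvent-only standard deviation.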

[3] = test system: S. cerevisiae BY4741 (wild-type), vegetative growth in YPD; experiment: as above
Method in brief: as §1

Compound	CDA2-GFP sporulation assay sensitivity score [1]	growth sensitivity score [2]	growth sensitivity score [3]
CC(C)(C)C(O)/C=C/c1ccc2c(c1)OCO2 (stereo unspecified) [Stiripentol] (stock concentration (mM, diluted 1:100): 10)	5.09 (inactive)	5.27 (active)	2.6 (active)
Cc1cn([C@H]2C=C[C@@H](CO)O2)c(=O)[nH]c1=O [Stavudine] (stock concentration (mM, diluted 1:100): 10)	-1.16 (inactive)	0.68 (inactive)	0.1 (inactive)
COc1cc(C[C@@H](CO)[C@H](CO)Cc2ccc(O)c(OC)c2)ccc1O [Secoisolariciresinol] (stock concentration (mM, diluted 1:100): 10)	-0.44 (inactive)	0.75 (inactive)	-0.92 (inactive)
CC(C)c1ccc2c(c1)c(SC(C)(C)C)c(CC(C)(C)C(=O)O)n2Cc1ccc(Cl)cc1 [Tocris-1311] (stock concentration (mM, diluted 1:100): 10)	11.2 (active)	6.29 (active)	-0.4 (inactive)
CCc1c2c(nc3ccc(OC(=O)N4CCC(N5CCCCC5)CC4)cc13)-c1cc3c(c(=O)n1C2)COC(=O)[C@]3(O)CC [Irinotecan hydrochloride] (stock concentration (mM, diluted 1:100): 8.7)		2.14 (active)	-1.27 (inactive)
CN(CCOc1ccc(CC2SC(=O)NC2=O)cc1)c1ccccn1 (stereo unspecified) [Rosigltazone hydrochloride] (stock concentration (mM, diluted 1:100): 8.2)	-0.4 (inactive)	0.66 (inactive)	2.48 (active)
C[C@]12CC[C@@H]3c4ccc(OS(=O)(=O)O)cc4CC[C@H]3[C@@H]1CCC2=O (stock concentration (mM, diluted 1:100): 10)	4.09 (inactive)	0.01 (inactive)	-0.87 (inactive)
CC(=O)NCCCCCCNC(C)=O [Hexamethylene bisacetamide] (stock concentration (mM, diluted 1:100): 10)	0.71 (inactive)	1.99 (inactive)	1.69 (inactive)
CC(COc1ccccc1Cc1ccccc1)N1CCCCC1 (stereo unspecified) [Benproperine phosphate] (stock concentration (mM, diluted 1:100): 10)	0.55 (inactive)	3.29 (active)	6.41 (active)
O=C(O[C@@H]1C[C@@H]2C[C@H]3C[C@H](C1)N2CC3=O)c1c[nH]c2ccccc12 [Dolasetron mesylate] (stock concentration (mM, diluted 1:100): 10.4)	-1 (inactive)	-0.71 (inactive)	0.44 (inactive)
COc1ccc(CCN(C)CCCC(C#N)(c2ccc(OC)c(OC)c2)C(C)C)cc1OC (stereo unspecified) (stock concentration (mM, diluted 1:100): 10)	2.38 (inactive)		0.01 (inactive)
Cc1c(C(=O)NN2CCCCC2)nn(-c2ccc(Cl)cc2Cl)c1-c1ccc(I)cc1 (stock concentration (mM, diluted 1:100): 10)	-0.97 (inactive)		-2.45
O=C(O[C@H]1[C@H](Oc2ccccc2COC(=O)C2(O)C=CCCC2=O)O[C@H](CO)[C@@H](O)[C@@H]1O)c1ccccc1 (stereo partly specified) [Tremulacin] (stock concentration (mM, diluted 1:100): 10)	3.04 (inactive)	-1.16 (inactive)	-0.72 (inactive)
Cc1ccc(NC(=O)c2ccc(CN3CCN(C)CC3)cc2)cc1Nc1nccc(-c2cccnc2)n1 [Imatinib mesylate] (stock concentration (mM, diluted 1:100): 8.4)	7.85 (active)	7.33 (active)	0.53 (inactive)
CCOC(=O)C1=C(COCCN)NC(C)=C(C(=O)OC)C1c1ccccc1Cl (stereo unspecified) [Amlodipine base] (stock concentration (mM, diluted 1:100): 13.9)	5.4 (active)		14.2 (active)
Cc1cccc(CCN2CCC(C(=O)c3ccc(NS(C)(=O)=O)cc3)CC2)n1 (stock concentration (mM, diluted 1:100): 9.9)	-0.99 (inactive)		-0.44 (inactive)
O=C(O[C@@H]1Cc2c(O)cc(O)cc2O[C@@H]1c1cc(O)c(O)c(O)c1)c1cc(O)c(O)c(O)c1 [Epigallocatechin gallate] (stock concentration (mM, diluted 1:100): 10)	-1.44 (inactive)	-3.35	0.97 (inactive)
COC1=C(OC)C(=O)C(CCCCCCCCCCO)=C(C)C1=O [Idebenone] (stock concentration (mM, diluted 1:100): 10.2)	0.12 (inactive)		15.6 (active)
COc1ccc(CN2CCN(C(c3ccc(F)cc3)c3ccc(F)cc3)CC2)c(OC)c1OC [Lomerizine dihydrochloride] (stock concentration (mM, diluted 1:100): 8.7)	13.1 (active)		2.29 (active)
NC(=O)N1c2ccccc2CC(=O)c2ccccc21 [Trileptal] (stock concentration (mM, diluted 1:100): 10)		1.04 (inactive)	1.24 (inactive)
CCC1=C[C@H]2CN(C1)Cc1c([nH]c3ccccc13)[C@@](C(=O)OC)(c1cc3c(cc1OC)N(C)[C@H]1[C@@](O)(C(=O)OC)[C@H](OC(C)=O)[C@]4(CC)C=CCN5CC[C@]31[C@@H]54)C2 [Vinorelbine bitatrate] (stock concentration (mM, diluted 1:100): 7.2)	1.77 (inactive)	-3.29	-1.83 (inactive)
Cc1ccsc1C(=CCCN1CCC[C@@H](C(=O)O)C1)c1sccc1C [Tiagabine hydrochloride] (stock concentration (mM, diluted 1:100): 9.1)	2.44 (inactive)	0.07 (inactive)	0.29 (inactive)
C[C@]12CCC(=O)C=C1CC[C@@H]1[C@@H]2CC[C@@]2(C)[C@H]1CC[C@]2(O)C(=O)CO [Cortodoxone] (stock concentration (mM, diluted 1:100): 10)	5 (inactive)	6.84 (active)	-0.69 (inactive)
CCOc1cc(CC(=O)N[C@@H](CC(C)C)c2ccccc2N2CCCCC2)ccc1C(=O)O [Repaglinide] (stock concentration (mM, diluted 1:100): 10)	2 (inactive)		2.53 (active)
O=c1cnn([C@@H]2O[C@H](CO)[C@@H](O)[C@H]2O)c(=O)[nH]1 [6-Azauridine] (stock concentration (mM, diluted 1:100): 10)	0.6 (inactive)	0.13 (inactive)	0.64 (inactive)

Reference: the supplement of paper PMC3414501
